Reference: PubChem BioAssay AID624267 (The Scripps Research Institute Molecular Screening Center, 2012)
The campaign covered roughly 360,000 compounds. About 1,400 (0.39%) were called active. This is one part of a sample in which actives are shown more often than they occur. Cut-off read from the data, not from the text of the source: active = inhibition above about 21%; inactive = the rest.

target: Receptor-interacting serine/threonine-protein kinase 2 (Homo sapiens) (UniProt O43353); test: inhibitors of RIPK2 association with NOD2 – fluorescence, CHO cells, BLA complementation, primary screen (AID 624267); details: CHO BLA complementation NOD2-RIPK2, CCF4 ratio; at 4.98 µM; stronger effect = higher value;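 note: 0% = vehicle only and 100% = reference blocker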
Sequence (O43353 whole entry, looked up): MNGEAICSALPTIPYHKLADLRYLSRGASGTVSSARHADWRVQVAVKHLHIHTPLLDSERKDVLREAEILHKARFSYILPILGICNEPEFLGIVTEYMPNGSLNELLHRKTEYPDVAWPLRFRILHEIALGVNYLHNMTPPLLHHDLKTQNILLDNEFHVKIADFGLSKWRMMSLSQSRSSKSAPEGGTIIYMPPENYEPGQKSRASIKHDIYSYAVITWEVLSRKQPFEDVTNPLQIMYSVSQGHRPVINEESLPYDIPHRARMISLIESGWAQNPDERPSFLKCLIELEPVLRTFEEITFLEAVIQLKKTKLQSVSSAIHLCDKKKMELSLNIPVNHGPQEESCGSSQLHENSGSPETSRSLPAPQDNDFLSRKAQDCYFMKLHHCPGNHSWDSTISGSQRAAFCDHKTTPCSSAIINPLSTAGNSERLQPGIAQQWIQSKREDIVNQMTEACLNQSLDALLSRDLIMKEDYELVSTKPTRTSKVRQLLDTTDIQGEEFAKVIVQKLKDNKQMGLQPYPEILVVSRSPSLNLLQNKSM

Row | Compound | inhibition
1 | CCOC(=O)C1=C(C)Nc2sc(C(=O)c3ccc(Br)cc3)c(N)c2C1c1ccc(C(=O)OC)cc1 (configuration not stated) | 27% (active)
2 | O=C(CNC(=O)Cc1ccccc1)NCC(=O)OCC(=O)c1ccccc1Cl | -8.44% (inactive)
3 | CCCCn1nnnc1C1(C)CCC(=O)N1Cc1ccc(OC)c(OC)c1 (configuration not stated) | -13.3% (inactive)
4 | Cc1ccc(S(=O)(=O)N2CCN=C2SCc2c(F)cccc2Cl)cc1 | 4.62% (inactive)
5 | CCOc1ccc2c(=O)c(-c3ccc4c(c3)OCCCO4)c(C)oc2c1 | -5.36% (inactive)
6 | O=[N+]([O-])c1ccc(N2CCN(c3ccc(O)cc3)CC2)c(Cl)c1 | -4.55% (inactive)
7 | CC(C)(C)OC(=O)N1CCC(NC(=O)c2[nH]cnc2C(=O)N[C@@H](Cc2ccccc2)C(=O)OCc2ccccc2)CC1 | 30.1% (active)
8 | CNC(=S)N/N=C/c1ccc(OCc2ccccc2)c(Br)c1 | 33.9% (active)
9 | O=C(N[C@@H](Cc1ccccc1)C(=O)OCc1ccccc1)c1nc[nH]c1C(=O)N[C@@H](Cc1ccccc1)C(=O)OCc1ccccc1 | -4.2% (inactive)
10 | CC(C=Cc1ccccc1)=NNS(=O)(=O)c1ccc([N+](=O)[O-])cc1 | 3.79% (inactive)
11 | COc1cc2[nH]c(O)c(C=O)c2cc1OC | -11.7% (inactive)
12 | O=C(CN1CCCCC1)N1c2ccccc2Sc2ccc(C(F)(F)F)cc21 | 1.57% (inactive)
13 | COc1ccc(CNC(=O)CN2CCC(n3nnc4cc(F)ccc43)CC2)cc1 | -4.66% (inactive)
14 | COc1cccc(CC(=O)OCC(=O)NCc2ccc3c(c2)OCO3)c1 | 9.81% (inactive)
15 | CCc1nnc(NC(=O)CSc2nc3c(c(=O)n2-c2ccccc2OC)SCC3)s1 | -4.66% (inactive)
16 | Cc1ccc(C)c(NS(=O)(=O)c2c(C)[nH]c(C)c2C(=O)N2CCCCC2)c1 | -5.02% (inactive)

Row | Compound | inhibition
17 | CCc1ccccc1N(CC(=O)N1CCN(c2ccccc2F)CC1)S(C)(=O)=O | -2.64% (inactive)
18 | C[C@H]1CN([C@@H](C)CO)C(=O)c2cc(Br)cnc2O[C@H]1CN(C)S(=O)(=O)c1cccs1 | -2.32% (inactive)
19 | COc1ccc(-c2cnc(SCCNC(=O)c3ccc4c(c3)OCO4)[nH]2)cc1 | -2.11% (inactive)
20 | COCCCNC(=O)CN1CCN(Cc2ccccc2Cl)C1=O | 5.43% (inactive)
21 | COc1cccc(C(=O)NNC(=O)/C=C/c2ccccc2)c1 | -14.4% (inactive)
22 | Cc1cc2oc3ccc(NCCC4CCCN4C)cc3c(=O)c2cc1C (configuration not stated) | 41.2% (active)
23 | CN1CCN(S(=O)(=O)c2cccc(C(=O)N3CCc4ccccc43)c2)CC1 | 2.86% (inactive)
24 | CCSc1nnc(SCC(=O)NNC(=O)c2ccccc2F)s1 | -9.88% (inactive)
25 | Cc1cc(NC(=O)CN2CCC(O)(c3cccc(F)c3)CC2)no1 | -7.88% (inactive)
26 | CCOc1ccc(C2=CC(c3ccccc3)n3ncnc3N2)cc1 (configuration not stated) | 42.2% (active)
27 | O=C(c1ccc(O)cc1)c1ccc(C(=O)O)c(C(=O)O)c1 | 7.45% (inactive)
28 | CC(C)(C)NC(=O)COC(=O)c1cc(Br)ccc1Cl | -6.13% (inactive)
29 | CN(C)CCCNC(=S)N1CCC(c2nc3ccccc3[nH]2)CC1 | -7.82% (inactive)
30 | CC(C)(C)C1CCC(C(=O)NCC(c2cccs2)N2CCOCC2)CC1 (configuration not stated) | 2.5% (inactive)
31 | COc1ccc(C2CC(c3cccs3)=NN2c2nc(C)c(C(C)=O)s2)cc1OC (configuration not stated) | 6.76% (inactive)
32 | COc1ccc(C[C@H]2CN3C(=NC[C@H]3C)N2CCNC(=O)CCC2CCCCC2)cc1 | -3.4% (inactive)
